Assay results: PubChem BioAssay AID1159580 (chemical genetic matrix, 2015)
“And” between values parts separate entries of the source, which are not always exact repeats. Equal entries are not always repeated. In all, about 5,500 compounds went through this assay and about 2,000 (36%) were called active. Not shown: some 18% with an inconclusive outcome. Rule as the data show it: active = normalized growth mostly below about 0.91 (no sharp cut-off); inconclusive = no clear call, values can overlap the other calls; inactive = mostly above about 0.92. The list shows a part of the results.

Experiment: chemical genetic growth profiling, strain panel (AID 1159580);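 also: tested at 20 µM; growth read once vehicle control cultures reached saturation at 30 °C; 1 = growth at the plate median or of vehicle wells; lower values mean less growth of the strain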
Conditions: S. cerevisiae deletion strains, growth OD

Measured: normalized growth

NCC(=O)c1ccccc1
inactive: locus YAL013W, strain DEP1, hits give low values 1.02 | locus YAL021C, strain ccr4, hits give low values 1.02 | locus YAL026C, strain drs2, hits give low values 1.01 | locus YAL030W, strain snc1, hits give low values 1 | locus YBL061C, strain skt5, hits give low values 0.995 | locus YBR009C, strain hhf1, hits give low values 0.999 | locus YBR021W, strain FUR4, hits give low values 1.02 | locus YBR023C, strain chs3, hits give low values 1 | locus YBR171W, strain sec66, hits give low values 1 | locus YBR229C, strain ROT2, hits give low values 1.01 | locus YBR231C, strain swc5, hits give low values 0.998 | locus YBR279W, strain paf1, hits give low values 1.01 | locus YCL011C, strain gbp2, hits give low values 1.01 | locus YCL016C, strain dcc1, hits give low values 1 | locus YCL029C, strain bik1, hits give low values 0.998 | locus YCL061C, strain MRC1, hits give low values 0.996 | locus YCL069W, strain vba3, hits give low values 0.997 | locus YCR088W, strain abp1, hits give low values 1 | locus YDL005C, strain med2, hits give low values 0.984 | locus YDL035C, strain GPR1, hits give low values 1.02 | locus YDL040C, strain nat1, hits give low values 1 | locus YDL074C, strain BRE1, hits give low values 1.06 | locus YDL101C, strain DUN1, hits give low values 1.02 | locus YDL134C, strain PPH21, hits give low values 1.02 | locus YDL185W, strain tfp1, hits give low values 0.996 | locus YDL192W, strain arf1, hits give low values 0.997 | locus YDR001C, strain nth1, hits give low values 1.01 | locus YDR069C, strain doa4, hits give low values 1.02 | locus YDR101C, strain arx1, hits give low values 0.983 | locus YDR137W, strain rgp1, hits give low values 1.01 | locus YDR150W, strain NUM1, hits give low values 1.03 | locus YDR159W, strain sac3, hits give low values 0.993 | locus YDR162C, strain NBP2, hits give low values 1.04 | locus YDR195W, strain ref2 0.976 | locus YDR297W, strain sur2, hits give low values 0.989 | locus YDR318W, strain mcm21, hits give low values 0.982 | locus YDR334W, strain swr1, hits give low values 0.999 | locus YDR335W, strain msn5, hits give low values 1.01 | locus YDR388W, hits give low values 0.991 | locus YDR392W, strain spt3, hits give low values 1.02 | locus YDR502C, strain sam2, hits give low values 0.988 | locus YEL003W, strain gim4, hits give low values 1 | locus YEL037C, strain rad23, hits give low values 1 | locus YEL061C, strain CIN8 (second series), hits give low values 1.02 | locus YEL061C, strain CIN8, hits give low values 1.01 | locus YER015W, strain faa2, hits give low values 1 | locus YER016W, strain bim1, hits give low values 0.987 | locus YER110C, hits give low values 0.996 | locus YER111C, strain swi4, hits give low values 0.992 | locus YER155C, strain BEM2 (second series), hits give low values 1 | locus YER155C, strain BEM2, hits give low values 1.01 | locus YER167W, strain BCK2, hits give low values 1.02 | locus YFR010W, strain ubp6, hits give low values 0.999 | locus YGL078C, strain dbp3, hits give low values 0.994 | locus YGL086W, strain mad1, hits give low values 1 | locus YGL167C, strain pmr1, hits give low values 0.997 | locus YGL173C, strain kem1, hits give low values 0.998 | locus YGL227W, strain vid30, hits give low values 1.01 | locus YGL240W, strain doc1, hits give low values 1.02 | locus YGL248W, strain PDE1, hits give low values 1.02 | locus YGL253W, strain hxk2, hits give low values 1.02 | locus YGR078C, strain PAC10, hits give low values 1.02 | locus YGR135W, strain pre9, hits give low values 0.994 | locus YGR229C, strain SMI1, hits give low values 1.03 | locus YGR252W, strain gcn5, hits give low values 0.964 | locus YHR013C, strain ard1, hits give low values 0.979 | locus YHR027C, strain rpn1, hits give low values 1.02 | locus YHR030C, strain SLT2, hits give low values 1.01 and 1.02 | locus YHR079C, strain IRE1 (second series), hits give low values 0.996 | locus YHR079C, strain IRE1, hits give low values 1.03 | locus YHR094C, strain hxt1, hits give low values 0.988 | locus YHR129C, strain ARP1, hits give low values 1.01 | locus YHR142W, strain chs7, hits give low values 1.01 | locus YHR200W, strain rpn10, hits give low values 0.988 | locus YIL066C, strain RNR3, hits give low values 1.02 | locus YIL073C, strain SPO22, hits give low values 0.951 | locus YIL125W, strain kgd1, hits give low values 1 | locus YIR030C, strain dcg1, hits give low values 0.992 | locus YJL092W, strain hpr5, hits give low values 1 | locus YJL095W, strain BCK1 (second series), hits give low values 0.999 | locus YJL095W, strain BCK1, hits give low values 1.05 and 1.03 | locus YJL115W, strain asf1, hits give low values 1 | locus YJL129C, strain trk1, hits give low values 1 | locus YJL134W, strain LCB3, hits give low values 1.01 | locus YJL154C, strain vps35, hits give low values 1 | locus YJL164C, strain tpk1, hits give low values 0.996 | locus YJL166W, strain qcr8, hits give low values 1.02 | locus YJL168C, strain set2, hits give low values 0.994 | locus YJL187C, strain SWE1 (second series), hits give low values 1.02 | locus YJR043C, strain POL32, hits give low values 1 | locus YJR066W, strain TOR1, hits give low values 0.997
